For orientation: AC50 means the concentration at which the activity in the assay is half-maximal.

Here are results for 23 molecules from PubChem BioAssay (EPA / NIEHS).

Active and inactive are the calls of the source. Rule for the calls: active = hit-call score of the fitted dose curve at least 0.9, where 1 is the maximum; inactive = score below 0.9.

Common to all, as to conditions: primary human lung fibroblasts
Read-out in test [1]: Plasminogen activator inhibitor-1 (PAI1), SERPINE1 (gene 5054)
Description: BSK_MyoF_PAI1: BioMAP Diversity Plus: MyoF Assay for Plasminogen activator inhibitor-1 (PAI1) Biomarker Activity (AID 2284256).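 For outcome: PAI-1 protein level measured by ELISA in fibroblast cultures; PAI-1 read 24 h after compound addition.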 The method in brief: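 Primary human lung fibroblasts are dosed and incubated 24 h. PAI-1 is then measured by ELISA, while parallel cultures undergo SRB staining for overt cytotoxicity. Increases over DMSO define activity.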

Read-out in test [2]: Interleukin-8 (IL8), CXCL8 (gene 3576)
In words: BSK_MyoF_IL8: BioMAP Diversity Plus: MyoF Assay for Interleukin-8 (IL8) Biomarker Activity (AID 2284261). The method, boiled down: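 IL-8 levels were measured by ELISA in human lung fibroblasts harvested 24 h after compound addition. Responses were analysed as gain of signal over the DMSO baseline.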

Read-out in another test: Decorin, DCN (gene 1634)
Description: BSK_MyoF_Decorin: BioMAP Diversity Plus: MyoF Assay for Decorin Biomarker Activity (AID 2284265). The method in brief: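 Compound is added to lung fibroblast cultures; cells incubate 24 h; decorin is then measured by ELISA; the response is analysed upward against DMSO controls.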

Test [3] in a line: BSK_MyoF_SRB: Viability Assessment in the BioMAP Diversity Plus: MyoF Assay (AID 2284267).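 Note: total protein by SRB absorbance in parallel cultures as cytotoxicity measure; cells assessed 24 h after compound addition.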 The method in brief:
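In this viability endpoint, fibroblasts from human lung are treated for 24 h, TCA-fixed, SRB-stained (0.1%) and read at 560 nm. Gain of signal relative to DMSO defines activity.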

Read-out in test [4]: Matrix Metallopeptidase 1 (MMP1), MMP1 (gene 4312)
Description: BSK_MyoF_MMP1: BioMAP Diversity Plus: MyoF Assay for Matrix Metallopeptidase 1 (MMP1) Biomarker Activity (AID 2284268). The method, boiled down: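 Lung fibroblast cultures were dosed with test chemicals and, after 24 h, MMP1 levels were measured by ELISA; responses were referenced to DMSO and analysed for increases.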

Read-out in test [5]: TIMP metallopeptidase inhibitor 1 (TIMP1), TIMP1 (gene 7076)
Description: BSK_MyoF_TIMP1: BioMAP Diversity Plus: MyoF Assay for TIMP metallopeptidase inhibitor 1 (TIMP1) Biomarker Activity (AID 2284269). The method, boiled down:
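ELISA quantified TIMP-1 levels after 24 h dosing of primary human lung fibroblasts, with DMSO as baseline. Parallel SRB total protein staining (0.1% SRB after TCA fixation, 560 nm) flagged overt cytotoxicity.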

For `CC(C)(C)CC(C)(C)c1ccc(OCCOCC[N+](C)(C)Cc2ccccc2)cc1`, the AC50 was 5 µM (active) in test [1], 5 µM (active) in test [2], 7.98 µM (active) in test [3] and 5 µM (active) in test [5]. Moreover, the outcome with Decorin, DCN (gene 1634) is “inactive”; in test [4], “inactive”.
Turning to `IC(I)I`, the outcome in test [1] was “inactive”; in test [2] it was “inactive”; in the test with Decorin, DCN (gene 1634) it was “inactive”; in test [3] it was “inactive”; in test [4], “inactive”; in test [5], “inactive”.
Turning to `CC(=O)C1(C)CC2=C(CCCC2(C)C)CC1C` (stereo not drawn), the half-maximal activity concentration (AC50) in test [1] was 11.2 µM (active); in test [3], 14.6 µM (active); in test [4] it was 4.66 µM (active); in test [5], 20 µM (active). Besides, the outcome was “inactive” in test [2] and “inactive” with Decorin, DCN (gene 1634).
Consider `CCCCN(CCCC)C(=O)N(CCCC)CCCC`, for which the AC50 in test [1] is 10.7 µM (active); in test [3] it was 11 µM (active); in test [4], 7.64 µM (active); in test [5] it was 9.42 µM (active). For the same molecule, the outcome in test [2] was “inactive”; with Decorin, DCN (gene 1634) it was “inactive”.
Turning to `c1ccc(Oc2ccccc2)cc1`, the outcome was “inactive” in test [1]; “inactive” in test [2]; “inactive” in the test with Decorin, DCN (gene 1634); “inactive” in test [3]; “inactive” in test [4]; “inactive” in test [5].
In the case of `Cc1cc(CCC(=O)OCCOCCOCCOC(=O)CCc2cc(C)c(O)c(C(C)(C)C)c2)cc(C(C)(C)C)c1O`, the outcome was “inactive” in test [1]; “inactive” in test [2]; “inactive” with Decorin, DCN (gene 1634); “inactive” in test [3]; “inactive” in test [4]; “inactive” in test [5].
With `C[C@@H]1CCN(C(=O)[C@H](CCCN=C(N)N)NS(=O)(=O)c2cccc3c2NC[C@H](C)C3)[C@@H](C(=O)O)C1`, the outcome in test [1] is “inactive”; in test [2], “inactive”; with Decorin, DCN (gene 1634), “inactive”; in test [3] it was “inactive”; in test [4], “inactive”; in test [5], “inactive”.
Regarding `CCCCCC(C=O)=Cc1ccccc1`, the outcome in test [1] was “inactive”; in test [2], “inactive”; with Decorin, DCN (gene 1634), “inactive”; in test [3], “inactive”; in test [5], “inactive”. In test [4], the AC50 is 28.4 µM (active).
With `c1ccc(CCc2ccccc2)cc1`, the AC50 in test [1] is 35.2 µM (active); in the test with Decorin, DCN (gene 1634), 26.8 µM (active); in test [3], 37.2 µM (active); in test [5], 30.2 µM (active). The result in test [2] and in test [4] was inactive.
Turning to `C=C(C)C(=O)OCC(CC)(COC(=O)C(=C)C)COC(=O)C(=C)C`, the AC50 in test [1] was 13 µM (active); with Decorin, DCN (gene 1634), 10.1 µM (active); in test [3], 15.5 µM (active); in test [4], 5.25 µM (active); in test [5], 32.3 µM (active). Besides, the result in test [2] was inactive.
On to `CCCCOC(=O)CCCCCCCC(=O)OCCCC`, for which the outcome was “inactive” in test [1]; “inactive” in test [2]; “inactive” with Decorin, DCN (gene 1634); “inactive” in test [3]; “inactive” in test [4]; “inactive” in test [5].
For the molecule `CSCCC=O`, the outcome in test [1] was “inactive”; in test [2] it was “inactive”; with Decorin, DCN (gene 1634), “inactive”; in test [3], “inactive”; in test [4] it was “inactive”; in test [5], “inactive”.
Consider `COc1ccc(CCN2CCC(Nc3nc4ccccc4n3Cc3ccc(F)cc3)CC2)cc1`, for which the outcome in test [1] was “inactive”; with Decorin, DCN (gene 1634), “inactive”; in test [5], “inactive”. Also, the AC50 in test [2] was 7.38 µM (active); in test [3] it was 7.48 µM (active); in test [4], 3.79 µM (active).
Take `Oc1c(Cl)cc(Cl)c(Cl)c1Cc1c(O)c(Cl)cc(Cl)c1Cl`: the AC50 in test [1] is 0.83 µM (active); in test [2], 13 µM (active); in test [3], 5.13 µM (active); in test [4], 0.198 µM (active); in test [5] it was 1.07 µM (active). Moreover, in the test with Decorin, DCN (gene 1634), the result was inactive.
For `CN(C)C(=O)Nc1ccc(Oc2ccc(Cl)cc2)cc1`, in test [1], the AC50 was 0.016 µM (active). Moreover, the outcome in test [2] was “inactive”; in the test with Decorin, DCN (gene 1634), “inactive”; in test [3], “inactive”; in test [4], “inactive”; in test [5], “inactive”.
Turning to `CC1(C)C2=CCCC(C)(C)[C@]23CC[C@H]1C3`, the AC50 in test [1] was 35.3 µM (active); in test [3], 30.9 µM (active); in test [4], 31.2 µM (active). The outcome in test [2] is “inactive”; in the test with Decorin, DCN (gene 1634), “inactive”; in test [5] it was “inactive”.
As for `O=C1OC[C@H](Cc2cccc(O)c2)[C@H]1Cc1cccc(O)c1`, the outcome in test [1] was “inactive”; in test [2], “inactive”; with Decorin, DCN (gene 1634), “inactive”; in test [3], “inactive”; in test [4], “inactive”; in test [5], “inactive”.
In the case of `C=C(C)C(=O)OCCOCCOCCOCCOC(=O)C(=C)C`, the outcome was “inactive” in test [1]; “inactive” in test [2]; “inactive” in the test with Decorin, DCN (gene 1634); “inactive” in test [3]; “inactive” in test [4]; “inactive” in test [5].
As to `CCC(C)c1cc([N+](=O)[O-])cc([N+](=O)[O-])c1OC(=O)OC(C)C` (stereo not drawn), the AC50 is 11.7 µM (active) in test [1]; 35.8 µM (active) in test [2]; 24.4 µM (active) in the test with Decorin, DCN (gene 1634); 13.4 µM (active) in test [3]; 20 µM (active) in test [4]; 13.6 µM (active) in test [5].
As for `COc1cc(Cl)c(OC)cc1N`, the outcome in test [1] was “inactive”; in test [2], “inactive”; with Decorin, DCN (gene 1634), “inactive”; in test [3], “inactive”; in test [4], “inactive”; in test [5], “inactive”.
On to `CN(C)C(=S)SC(=S)N(C)C`, for which the AC50 in test [1] is 3.95 µM (active); in test [4], 29.4 µM (active). The outcome in test [2] is “inactive”; with Decorin, DCN (gene 1634), “inactive”; in test [3], “inactive”; in test [5] it was “inactive”.
On to `C=C(C)C(=O)OCCOCCOCCOC(=O)C(=C)C`, for which the outcome was “inactive” in test [1]; “inactive” in test [2]; “inactive” with Decorin, DCN (gene 1634); “inactive” in test [3]; “inactive” in test [4]; “inactive” in test [5].
With `CC(=O)Nc1ccc(C(=O)CCl)cc1`, the AC50 in test [1] is 13.7 µM (active); in test [2], 29.6 µM (active); in test [3] it was 29.3 µM (active); in test [5], 34.5 µM (active). For the same molecule, the outcome with Decorin, DCN (gene 1634) was “inactive”; in test [4], “inactive”.
